# Measured values taken from PMC7862700, “An all-to-all approach to the identification of sequence-specific readers for epigenetic DNA modifications on cytosine”.
# Legend:
# Experiment in all cases: DAPPL (digital affinity profiling via proximity ligation, sequencing); 10 mM Tris-HCl pH 7.5, 50 mM NaCl, 1 mM DTT, 4% glycerol, room temperature, 30 min; GST-TFs on glutathione beads, 16-mer random dsDNA library, 0.1% formaldehyde crosslink after washing; high values mean tight binding
# Details in all cases: protein: recombinant; tags: N-terminal GST; dsDNA, one strand shown
# [1] = target: ELF1 (Homo sapiens, UniProt P32519 1-619)
# Chain of ELF1 (P32519 whole entry, the tested form may be a part): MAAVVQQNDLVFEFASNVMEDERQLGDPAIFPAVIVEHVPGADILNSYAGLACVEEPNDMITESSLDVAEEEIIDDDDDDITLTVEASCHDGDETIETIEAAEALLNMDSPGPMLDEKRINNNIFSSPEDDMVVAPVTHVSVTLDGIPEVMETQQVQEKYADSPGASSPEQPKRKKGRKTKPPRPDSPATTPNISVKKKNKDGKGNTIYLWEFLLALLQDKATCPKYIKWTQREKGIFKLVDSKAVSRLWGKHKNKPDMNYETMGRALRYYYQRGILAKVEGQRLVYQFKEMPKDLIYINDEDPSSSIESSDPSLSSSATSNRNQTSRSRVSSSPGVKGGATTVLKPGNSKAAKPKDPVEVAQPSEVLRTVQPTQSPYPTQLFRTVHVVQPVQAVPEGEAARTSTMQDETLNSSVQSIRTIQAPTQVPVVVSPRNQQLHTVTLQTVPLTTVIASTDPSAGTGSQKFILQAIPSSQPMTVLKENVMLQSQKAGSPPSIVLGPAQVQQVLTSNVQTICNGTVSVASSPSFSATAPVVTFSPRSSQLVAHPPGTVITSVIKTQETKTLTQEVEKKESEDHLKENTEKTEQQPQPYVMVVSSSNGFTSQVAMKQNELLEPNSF
# How it was run: (§1)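 In yeast, human transcription factors were expressed with a GST fusion, then pulled down on glutathione beads and given DNA barcodes. Pooled with a tag-only sample, they were exposed to 200 nmole of a 16-mer random double-stranded DNA library (Tris/NaCl/DTT/glycerol buffer, room temperature, 30 min), washed, crosslinked with 0.1% formaldehyde, proximity-ligated using BsaI/T4 ligase for 1 h at 37 °C, PCR-amplified and read on an Illumina NextSeq500. Each hexamer's frequency of reads for a factor, divided by the matching frequency for the tag-only sample, gives the binding signal.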
# [2] = target: ELF4 (Homo sapiens, UniProt Q99607 1-663)
# Chain of ELF4 (Q99607 whole entry): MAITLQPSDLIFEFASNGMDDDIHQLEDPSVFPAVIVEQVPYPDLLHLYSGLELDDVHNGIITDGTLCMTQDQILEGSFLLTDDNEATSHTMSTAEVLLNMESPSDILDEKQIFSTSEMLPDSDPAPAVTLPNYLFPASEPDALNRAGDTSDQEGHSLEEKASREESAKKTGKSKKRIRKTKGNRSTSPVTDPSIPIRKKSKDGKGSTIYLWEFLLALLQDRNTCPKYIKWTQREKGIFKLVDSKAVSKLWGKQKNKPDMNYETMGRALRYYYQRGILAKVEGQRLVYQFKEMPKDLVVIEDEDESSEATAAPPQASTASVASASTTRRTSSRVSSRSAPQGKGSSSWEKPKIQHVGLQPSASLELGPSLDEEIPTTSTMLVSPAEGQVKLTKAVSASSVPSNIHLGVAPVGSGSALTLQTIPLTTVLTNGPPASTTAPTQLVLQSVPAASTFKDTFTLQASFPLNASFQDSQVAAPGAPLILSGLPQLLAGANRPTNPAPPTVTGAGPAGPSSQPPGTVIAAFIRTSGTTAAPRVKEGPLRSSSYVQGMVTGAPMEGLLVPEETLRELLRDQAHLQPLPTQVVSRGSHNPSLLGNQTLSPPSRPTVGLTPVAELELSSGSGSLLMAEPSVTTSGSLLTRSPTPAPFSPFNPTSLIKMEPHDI
# How it was run: as §1
# [3] = target: T1, ERF (Homo sapiens, UniProt P50548 1-548)
# T1 sequence: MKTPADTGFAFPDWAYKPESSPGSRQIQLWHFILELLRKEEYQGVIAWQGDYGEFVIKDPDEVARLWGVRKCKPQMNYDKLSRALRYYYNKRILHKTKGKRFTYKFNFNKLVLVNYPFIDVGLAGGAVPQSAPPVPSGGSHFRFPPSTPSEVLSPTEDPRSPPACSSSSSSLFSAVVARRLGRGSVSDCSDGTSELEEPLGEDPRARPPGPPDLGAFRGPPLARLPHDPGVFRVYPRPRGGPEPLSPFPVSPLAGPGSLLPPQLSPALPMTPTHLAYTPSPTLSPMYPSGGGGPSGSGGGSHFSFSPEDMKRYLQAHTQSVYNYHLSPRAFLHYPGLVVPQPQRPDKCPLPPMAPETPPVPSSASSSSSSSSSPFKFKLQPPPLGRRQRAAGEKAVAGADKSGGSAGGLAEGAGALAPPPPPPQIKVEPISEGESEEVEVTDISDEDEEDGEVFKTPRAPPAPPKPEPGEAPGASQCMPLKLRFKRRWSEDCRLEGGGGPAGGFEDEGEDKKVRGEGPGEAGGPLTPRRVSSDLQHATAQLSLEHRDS
# How it was run: as §1
# [4] = target: T2, ELK1 (Homo sapiens, UniProt P19419 1-428)
# T2 sequence: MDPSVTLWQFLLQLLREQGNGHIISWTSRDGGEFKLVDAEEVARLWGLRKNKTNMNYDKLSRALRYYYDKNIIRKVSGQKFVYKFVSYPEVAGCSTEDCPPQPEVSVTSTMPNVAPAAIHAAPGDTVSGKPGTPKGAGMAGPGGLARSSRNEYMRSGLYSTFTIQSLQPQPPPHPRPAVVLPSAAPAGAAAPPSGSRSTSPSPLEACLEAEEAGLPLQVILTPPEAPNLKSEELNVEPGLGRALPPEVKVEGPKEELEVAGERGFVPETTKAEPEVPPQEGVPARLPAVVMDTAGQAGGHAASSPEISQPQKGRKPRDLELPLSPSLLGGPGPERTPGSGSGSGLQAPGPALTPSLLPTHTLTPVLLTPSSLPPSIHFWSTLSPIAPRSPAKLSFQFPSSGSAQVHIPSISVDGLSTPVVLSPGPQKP
# How it was run: as §1
# [5] = target: T3, GABPA (Homo sapiens, UniProt Q06546 1-454)
# T3 sequence: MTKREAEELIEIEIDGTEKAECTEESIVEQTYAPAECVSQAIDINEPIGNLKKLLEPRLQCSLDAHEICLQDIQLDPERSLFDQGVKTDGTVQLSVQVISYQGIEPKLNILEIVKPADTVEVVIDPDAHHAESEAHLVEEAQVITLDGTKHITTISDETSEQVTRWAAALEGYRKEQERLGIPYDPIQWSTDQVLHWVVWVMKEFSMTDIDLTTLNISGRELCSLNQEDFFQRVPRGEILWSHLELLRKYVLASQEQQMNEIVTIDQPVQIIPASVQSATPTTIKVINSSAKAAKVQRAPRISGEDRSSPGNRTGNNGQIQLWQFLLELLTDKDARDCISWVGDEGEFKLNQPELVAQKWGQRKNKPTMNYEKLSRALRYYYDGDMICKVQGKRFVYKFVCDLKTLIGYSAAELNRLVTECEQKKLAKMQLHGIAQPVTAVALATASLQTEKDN
# How it was run: as §1
# [6] = target: T4, ELK3 (Homo sapiens, UniProt P41970 1-407)
# T4 sequence: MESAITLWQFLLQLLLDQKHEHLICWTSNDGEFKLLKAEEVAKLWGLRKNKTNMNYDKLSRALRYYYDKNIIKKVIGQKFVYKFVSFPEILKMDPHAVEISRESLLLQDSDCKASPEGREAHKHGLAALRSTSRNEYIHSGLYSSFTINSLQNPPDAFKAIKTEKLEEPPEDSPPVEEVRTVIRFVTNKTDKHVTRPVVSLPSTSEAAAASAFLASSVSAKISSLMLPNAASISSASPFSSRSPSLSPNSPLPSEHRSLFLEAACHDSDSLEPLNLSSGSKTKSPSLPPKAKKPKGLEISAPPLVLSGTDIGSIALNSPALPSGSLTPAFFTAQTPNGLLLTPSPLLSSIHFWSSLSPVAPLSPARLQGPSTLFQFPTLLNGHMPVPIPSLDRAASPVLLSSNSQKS
# How it was run: as §1
# [7] = target: T5, FEV (Homo sapiens, UniProt Q99581 1-238)
# T5 sequence: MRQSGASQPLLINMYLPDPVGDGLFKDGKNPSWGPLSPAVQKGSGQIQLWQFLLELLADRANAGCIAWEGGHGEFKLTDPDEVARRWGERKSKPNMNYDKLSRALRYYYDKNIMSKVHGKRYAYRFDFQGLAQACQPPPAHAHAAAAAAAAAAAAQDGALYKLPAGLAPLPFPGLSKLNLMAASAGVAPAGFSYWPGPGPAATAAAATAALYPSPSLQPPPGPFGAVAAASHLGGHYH
# How it was run: as §1
# [8] = target: T6, ELF3 (Homo sapiens, UniProt P78545 1-371)
# T6 sequence: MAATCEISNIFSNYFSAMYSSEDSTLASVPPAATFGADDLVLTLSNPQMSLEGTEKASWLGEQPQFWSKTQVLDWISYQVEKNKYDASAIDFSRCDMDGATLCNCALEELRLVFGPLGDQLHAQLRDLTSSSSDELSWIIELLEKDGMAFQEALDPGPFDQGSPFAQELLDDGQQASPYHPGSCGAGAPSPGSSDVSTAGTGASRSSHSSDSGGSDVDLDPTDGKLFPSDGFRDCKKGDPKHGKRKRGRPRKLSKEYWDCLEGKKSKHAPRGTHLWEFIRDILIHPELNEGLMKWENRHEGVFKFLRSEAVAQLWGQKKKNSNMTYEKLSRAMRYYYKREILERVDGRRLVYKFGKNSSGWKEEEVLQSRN
# How it was run: as §1
# [9] = target: ETV1 (Homo sapiens, UniProt P50549 1-477)
# Chain of ETV1 (P50549 whole entry): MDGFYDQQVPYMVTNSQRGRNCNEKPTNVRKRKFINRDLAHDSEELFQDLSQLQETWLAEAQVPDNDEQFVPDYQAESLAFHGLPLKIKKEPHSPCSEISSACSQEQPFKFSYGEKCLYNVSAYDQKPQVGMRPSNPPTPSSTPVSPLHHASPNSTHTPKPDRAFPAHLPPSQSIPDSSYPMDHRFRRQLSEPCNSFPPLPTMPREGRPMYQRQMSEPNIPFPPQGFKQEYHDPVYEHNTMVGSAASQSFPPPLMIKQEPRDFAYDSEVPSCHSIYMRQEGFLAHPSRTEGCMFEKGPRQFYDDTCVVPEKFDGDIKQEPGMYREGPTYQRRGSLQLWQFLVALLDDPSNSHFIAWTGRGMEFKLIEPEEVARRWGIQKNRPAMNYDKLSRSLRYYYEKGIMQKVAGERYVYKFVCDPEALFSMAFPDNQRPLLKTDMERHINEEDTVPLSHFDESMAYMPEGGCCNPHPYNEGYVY
# How it was run: as §1
# [10] = target: T7, ETV3L (Homo sapiens, UniProt Q6ZN32 1-361)
# T7 sequence: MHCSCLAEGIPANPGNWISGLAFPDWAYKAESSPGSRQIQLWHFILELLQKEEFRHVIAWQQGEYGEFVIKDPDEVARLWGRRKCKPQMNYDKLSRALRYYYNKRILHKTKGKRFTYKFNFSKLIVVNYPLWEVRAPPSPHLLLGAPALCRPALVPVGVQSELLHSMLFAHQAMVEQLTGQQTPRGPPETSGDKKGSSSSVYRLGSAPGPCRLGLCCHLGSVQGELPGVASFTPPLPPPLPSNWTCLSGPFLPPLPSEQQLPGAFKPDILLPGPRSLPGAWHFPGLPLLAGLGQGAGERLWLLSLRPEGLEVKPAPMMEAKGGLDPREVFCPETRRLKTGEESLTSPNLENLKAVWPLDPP
# How it was run: as §1
# [11] = target: T8, ELK4 (Homo sapiens, UniProt P28324-2 1-405)
# T8 sequence: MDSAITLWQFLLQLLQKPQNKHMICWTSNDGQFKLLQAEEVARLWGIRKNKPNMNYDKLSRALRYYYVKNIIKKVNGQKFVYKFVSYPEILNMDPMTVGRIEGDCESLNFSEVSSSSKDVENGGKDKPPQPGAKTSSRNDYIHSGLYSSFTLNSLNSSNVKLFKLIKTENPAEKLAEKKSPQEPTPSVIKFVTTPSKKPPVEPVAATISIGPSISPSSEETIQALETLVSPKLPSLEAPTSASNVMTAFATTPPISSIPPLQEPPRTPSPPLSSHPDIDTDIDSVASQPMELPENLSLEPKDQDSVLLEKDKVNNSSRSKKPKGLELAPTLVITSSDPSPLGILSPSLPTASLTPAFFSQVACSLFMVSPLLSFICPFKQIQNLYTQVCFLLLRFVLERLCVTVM
# How it was run: as §1
# [12] = target: T9, ELF5 (Homo sapiens, UniProt Q9UKW6-2 1-255)
# T9 sequence: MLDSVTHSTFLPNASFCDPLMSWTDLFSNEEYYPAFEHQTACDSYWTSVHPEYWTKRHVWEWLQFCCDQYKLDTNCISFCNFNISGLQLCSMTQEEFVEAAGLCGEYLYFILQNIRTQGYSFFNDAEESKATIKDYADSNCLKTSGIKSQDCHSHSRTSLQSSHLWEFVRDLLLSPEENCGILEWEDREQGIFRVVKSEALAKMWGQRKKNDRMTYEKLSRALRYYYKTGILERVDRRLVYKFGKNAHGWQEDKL
# How it was run: as §1
# [13] = target: ETV6 (Homo sapiens, UniProt P41212 1-452)
# Chain of ETV6 (P41212 whole entry): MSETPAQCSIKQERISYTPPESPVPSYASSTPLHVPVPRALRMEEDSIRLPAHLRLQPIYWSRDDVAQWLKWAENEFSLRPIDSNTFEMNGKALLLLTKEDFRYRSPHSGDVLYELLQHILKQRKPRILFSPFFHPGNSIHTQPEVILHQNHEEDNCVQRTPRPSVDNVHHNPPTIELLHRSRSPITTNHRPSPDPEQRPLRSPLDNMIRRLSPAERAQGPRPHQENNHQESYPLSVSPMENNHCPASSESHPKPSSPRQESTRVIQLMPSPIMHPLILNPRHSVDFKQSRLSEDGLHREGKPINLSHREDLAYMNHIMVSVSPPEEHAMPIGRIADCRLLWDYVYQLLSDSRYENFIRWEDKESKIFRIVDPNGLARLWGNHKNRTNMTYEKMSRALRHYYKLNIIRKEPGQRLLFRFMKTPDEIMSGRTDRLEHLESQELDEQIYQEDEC
# How it was run: as §1
# [14] = target: SPI1 (Homo sapiens, UniProt P17947 1-270)
# How it was run: as §1
sequence,measurement,setting,value
GCCAAC,binding signal,[1],"1.01 fold enrichment (6-mer frequency, TF over GST control)"
same,binding signal,[2],"1.04 fold enrichment (6-mer frequency, TF over GST control)"
same,binding signal,[3],"1.03 fold enrichment (6-mer frequency, TF over GST control)"
CATCAA,binding signal,[4],"1.01 fold enrichment (6-mer frequency, TF over GST control)"
same,binding signal,[5],"1.03 fold enrichment (6-mer frequency, TF over GST control)"
same,binding signal,[1],"1.03 fold enrichment (6-mer frequency, TF over GST control)"
same,binding signal,[6],"1.07 fold enrichment (6-mer frequency, TF over GST control)"
same,binding signal,[7],"1 fold enrichment (6-mer frequency, TF over GST control)"
same,binding signal,[2],"1.05 fold enrichment (6-mer frequency, TF over GST control)"
same,binding signal,[8],"1.03 fold enrichment (6-mer frequency, TF over GST control)"
same,binding signal,[9],"1.01 fold enrichment (6-mer frequency, TF over GST control)"
same,binding signal,[3],"1.02 fold enrichment (6-mer frequency, TF over GST control)"
same,binding signal,[10],"1.08 fold enrichment (6-mer frequency, TF over GST control)"
GTGGTC,binding signal,[11],"1.06 fold enrichment (6-mer frequency, TF over GST control)"
GATCCG,binding signal,[12],"1.02 fold enrichment (6-mer frequency, TF over GST control)"
AGGTAA,binding signal,[12],"1.01 fold enrichment (6-mer frequency, TF over GST control)"
same,binding signal,[13],"1.02 fold enrichment (6-mer frequency, TF over GST control)"
ATAACG,binding signal,[13],"1.03 fold enrichment (6-mer frequency, TF over GST control)"
GTAGCC,binding signal,[14],"1.03 fold enrichment (6-mer frequency, TF over GST control)"
